This is part of a sample that, as a whole, favours compounds with a hit. Of some 83,000 tested, about 20% had one in any assay.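 48-hour exposure, single concentration, 96-well plates; percent growth endpoint where 0 means no net growth. Active: below 10.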 A number with no mark means an inactive call. Active and inactive are the calls of the source.

For the test, the system named is MDA-MB-468 breast. In words: NCI-60 one-dose screen, 48 h (100 = growth as untreated, 0 = no growth, -100 = all killed). The conditions noted are these: 10 µM unless noted.

As to `COc1cc([C@@H]2c3cc4c(cc3[C@H](O)[C@H]3COC(=O)[C@H]23)OCO4)cc(OC)c1OC`, the growth is -17.5% (active). As for `O=C(COCc1c(-c2ccccc2)no[n+]1[O-])Nc1nc(-c2ccc(Cl)cc2)cs1`, the figure is 100%; as for `COc1ccc(-c2nc(-c3nc4ccc(OC)cc4[nH]3)cc3c2[nH]c2ccccc23)cc1`, 59.6%. With `N#Cc1cccc(-c2nc3ccccn3c2NCCN2CCOCC2)c1`, the growth is 111%. Then `COC(=O)/C(CCC=C(C)C)=C1\[C@@H](OC(C)=O)C[C@@]2(C)[C@H]1CC(=O)[C@H]1[C@@]3(C)CC[C@H](NCc4ccccc4)[C@@H](C)[C@@H]3CC[C@@]12C`, with 87.2%. As for `CC(=O)Nc1ccccc1-c1nc2ccccc2s1`, the figure is 93%; as for `COc1cc2nc(N3CCCC3)nc(NCc3ccccc3)c2cc1OC`, 45.2%; as for `Cc1ccc(NC(=S)/N=c2/n(-c3ccccc3)nc3n2CCN3C2=NCCN2)cc1`, 104%. As for `Cc1oc2ncnc(Nc3ccccc3)c2c1C(=O)NCCO`, the figure is 109%; as for `Cc1cccc(C)c1NCc1nnc(-c2ccc(O)cc2)o1`, 96.2%; as for `C#Cc1cc(C(=O)Nc2ccc(CN3CCN(C)CC3)c(C(F)(F)F)c2)ccc1C`, 66.5%. `CC(=O)CC1CCCC1c1ccc2ccccc2c1` (configuration not stated): the growth is 101%. As for `CCN(CC)CC(=O)Nc1c(C)ccc(N)c1C`, the figure is 95.8%; as for `Cc1c(-n2nnc(-c3nc4ccccc4s3)c2N)c(=O)n(-c2ccccc2)n1C`, 110%. As to `CCOC(=O)c1c(C)cc(=O)oc1C`, the growth was 105%.

With `COc1c2c(cc3c1C(=O)N[C@@H]1[C@@H](O)[C@@H](O)[C@H](O)C[C@@H]31)OCCO2`, the growth was 93.1%. With `O=C1/C(=C/c2ccc([N+](=O)[O-])s2)Oc2ccccc21`, the growth was -34.1% (active). Then `COc1ccc(-c2oc3cc(O)c(OC)c(O)c3c(=O)c2OC)cc1O`, with -26.6% (active). Then `CCCOC(=O)c1ccc2c(c1)[N+](=O)C(C(=O)c1ccccc1)=C(C(F)(F)F)[N+]2=O`, with -81.4% (active); and `O=c1oc2c(cc1-c1ccccc1)c[n+]([O-])c1ccccc21`, with 104%.

As to `C=C1C(=O)O[C@H]2[C@H]1CC/C(COC(=O)n1ccnc1C)=C\CC[C@@]1(C)O[C@@H]21`, the growth was 76.4%. For `S=c1[nH]c2cc(Cl)ccc2o1`, the growth is 99%. For the compound `COc1cccc(/C=N/Nc2nc3ccccc3s2)c1OC`, the growth is 80.3%. Then `N=C(N)c1ccc(-c2ccc(-c3ccccc3)s2)cc1`, with -39.2% (active); and `COc1cc(-c2nn(-c3ccc(C(=O)O)cc3)cc2C(=O)O)ccc1O`, with 103%. Then `C=C1CCC2C3(C)COC(c4ccc(OC)cc4Br)OC3CCC2(C)C1/C=C/C1=CCOC1=O` (configuration not stated), with 54.3%; and `N#Cc1nc(-c2ccccc2)oc1N1CCC(C2(C(F)(F)F)N=N2)CC1`, with 112%. `COc1ccc(C2C(c3nn[nH]n3)=C(N)Oc3c2ccc2ccccc32)cc1` (configuration not stated): the growth is 43.8%. As for `CC1CN(S(=O)(=O)c2oc(-c3ccc(Cl)cc3)nc2C#N)CC(C)O1` (configuration not stated), the growth is 70%. On to `CNC(=O)c1cc(-n2ccc3cc(NC(=O)Nc4ccc(N5CCOCC5)c(C(F)(F)F)c4)ccc32)ccn1`, for which the growth was 95.2%. As for `CC(=O)c1cc(C)c(OC(=O)c2ccccc2)c(C)c1`, the figure is 94%; as for `CC1CC(=O)OC(C)C1` (configuration not stated), 99.6%.
